Among the data in ChEMBL document CHEMBL1961873, “Compounds: GSK PKIS; Assays: Nanosyn kinase panel” (2012) are inhibition values, retold here.

Assay [1] deals with T1, Serine/threonine-protein kinase TBK1 (Homo sapiens) (UniProt Q9UHD2).
T1 sequence (whole entry): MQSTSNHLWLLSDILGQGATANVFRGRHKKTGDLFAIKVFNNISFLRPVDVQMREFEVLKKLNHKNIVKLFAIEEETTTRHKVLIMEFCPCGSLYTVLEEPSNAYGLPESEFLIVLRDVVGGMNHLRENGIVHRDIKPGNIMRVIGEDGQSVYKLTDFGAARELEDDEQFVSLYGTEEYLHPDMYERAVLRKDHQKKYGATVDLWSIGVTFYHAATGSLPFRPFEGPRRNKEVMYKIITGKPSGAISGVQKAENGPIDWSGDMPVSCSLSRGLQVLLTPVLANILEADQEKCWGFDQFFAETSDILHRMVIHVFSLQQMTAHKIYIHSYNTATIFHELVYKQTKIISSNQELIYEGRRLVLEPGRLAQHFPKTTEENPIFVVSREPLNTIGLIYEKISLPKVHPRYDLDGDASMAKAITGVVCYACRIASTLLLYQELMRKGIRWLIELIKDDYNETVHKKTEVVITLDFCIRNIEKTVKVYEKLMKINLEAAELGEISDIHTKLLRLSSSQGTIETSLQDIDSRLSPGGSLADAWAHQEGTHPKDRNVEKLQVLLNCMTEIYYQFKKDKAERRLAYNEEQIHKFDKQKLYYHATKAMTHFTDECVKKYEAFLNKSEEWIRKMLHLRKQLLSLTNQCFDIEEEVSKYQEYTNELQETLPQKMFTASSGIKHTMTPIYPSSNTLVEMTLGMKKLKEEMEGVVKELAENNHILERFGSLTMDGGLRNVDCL
The conditions noted are these: at 1 µM.

Assay [2] concerns the target T2, Testis-specific serine/threonine-protein kinase 1 (Homo sapiens) (UniProt Q9BXA7).
T2 sequence (whole entry): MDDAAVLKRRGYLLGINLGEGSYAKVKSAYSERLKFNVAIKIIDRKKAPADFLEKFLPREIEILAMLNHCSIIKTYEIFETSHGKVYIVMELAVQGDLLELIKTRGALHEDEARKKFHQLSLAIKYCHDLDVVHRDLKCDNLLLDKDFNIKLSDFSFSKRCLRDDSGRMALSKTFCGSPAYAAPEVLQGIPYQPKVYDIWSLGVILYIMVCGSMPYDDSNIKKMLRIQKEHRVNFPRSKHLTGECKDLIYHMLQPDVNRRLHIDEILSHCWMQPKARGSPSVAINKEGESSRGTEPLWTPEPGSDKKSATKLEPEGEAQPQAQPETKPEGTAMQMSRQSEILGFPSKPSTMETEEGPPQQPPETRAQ
Particulars: at 0.1 µM.

Assay [3] addresses T2, Testis-specific serine/threonine-protein kinase 1 (Homo sapiens). The conditions noted are these: at 1 µM.
For assay [4], the target named is T3, Testis-specific serine/threonine-protein kinase 2 (Homo sapiens) (UniProt Q96PF2).
T3 sequence (whole entry): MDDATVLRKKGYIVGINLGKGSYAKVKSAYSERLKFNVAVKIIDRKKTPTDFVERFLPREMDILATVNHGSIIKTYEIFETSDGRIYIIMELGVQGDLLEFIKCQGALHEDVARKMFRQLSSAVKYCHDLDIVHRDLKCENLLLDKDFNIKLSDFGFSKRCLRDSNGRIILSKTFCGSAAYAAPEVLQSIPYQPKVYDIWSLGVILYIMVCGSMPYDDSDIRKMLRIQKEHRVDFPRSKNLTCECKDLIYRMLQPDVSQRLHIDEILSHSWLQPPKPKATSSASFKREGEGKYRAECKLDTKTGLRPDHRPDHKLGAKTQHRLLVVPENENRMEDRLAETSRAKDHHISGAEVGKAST
The conditions noted are these: at 0.1 µM.

Assay [5] deals with T3, Testis-specific serine/threonine-protein kinase 2 (Homo sapiens). The conditions noted are these: at 1 µM.
The target in assay [6] is Casein kinase I isoform alpha (Homo sapiens) (UniProt P48729). Particulars: at 0.1 µM.
Sequence of Casein kinase I isoform alpha (Homo sapiens) (P48729 2-337 limits assumed): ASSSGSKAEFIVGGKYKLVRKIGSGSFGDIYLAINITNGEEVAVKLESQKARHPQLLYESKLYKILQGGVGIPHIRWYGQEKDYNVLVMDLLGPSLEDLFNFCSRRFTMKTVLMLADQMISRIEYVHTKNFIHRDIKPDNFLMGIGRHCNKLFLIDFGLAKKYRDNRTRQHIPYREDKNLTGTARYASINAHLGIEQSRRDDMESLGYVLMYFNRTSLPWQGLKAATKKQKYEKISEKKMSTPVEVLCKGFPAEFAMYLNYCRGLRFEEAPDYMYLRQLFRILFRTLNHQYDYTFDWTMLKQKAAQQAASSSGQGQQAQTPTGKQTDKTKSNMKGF
Assay [7] shares this target. Particulars: at 1 µM.
Assay [8] deals with Casein kinase I isoform gamma-1 (Homo sapiens) (UniProt Q9HCP0). Particulars: at 0.1 µM.
Sequence of Casein kinase I isoform gamma-1 (Homo sapiens) (Q9HCP0 whole entry, looked up, canonical isoform): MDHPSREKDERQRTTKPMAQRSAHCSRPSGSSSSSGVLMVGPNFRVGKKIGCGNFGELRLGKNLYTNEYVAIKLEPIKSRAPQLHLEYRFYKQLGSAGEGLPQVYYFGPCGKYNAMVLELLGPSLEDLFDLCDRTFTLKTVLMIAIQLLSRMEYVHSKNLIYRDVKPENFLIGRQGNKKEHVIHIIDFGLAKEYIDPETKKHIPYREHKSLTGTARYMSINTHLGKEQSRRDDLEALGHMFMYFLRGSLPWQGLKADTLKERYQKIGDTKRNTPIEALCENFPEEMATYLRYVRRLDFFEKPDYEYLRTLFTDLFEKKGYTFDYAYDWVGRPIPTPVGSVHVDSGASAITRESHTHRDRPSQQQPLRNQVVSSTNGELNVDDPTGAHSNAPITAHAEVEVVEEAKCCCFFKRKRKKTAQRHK
Assay [9] shares this target. The conditions noted are these: at 1 µM.
The target of assay [10] is Casein kinase I isoform gamma-2 (Homo sapiens) (UniProt P78368). The conditions noted are these: at 0.1 µM.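 Further: values are mean inhibition figures reported as part of the GSK PKIS dataset.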
Sequence of Casein kinase I isoform gamma-2 (Homo sapiens) (P78368 whole entry, looked up, canonical isoform): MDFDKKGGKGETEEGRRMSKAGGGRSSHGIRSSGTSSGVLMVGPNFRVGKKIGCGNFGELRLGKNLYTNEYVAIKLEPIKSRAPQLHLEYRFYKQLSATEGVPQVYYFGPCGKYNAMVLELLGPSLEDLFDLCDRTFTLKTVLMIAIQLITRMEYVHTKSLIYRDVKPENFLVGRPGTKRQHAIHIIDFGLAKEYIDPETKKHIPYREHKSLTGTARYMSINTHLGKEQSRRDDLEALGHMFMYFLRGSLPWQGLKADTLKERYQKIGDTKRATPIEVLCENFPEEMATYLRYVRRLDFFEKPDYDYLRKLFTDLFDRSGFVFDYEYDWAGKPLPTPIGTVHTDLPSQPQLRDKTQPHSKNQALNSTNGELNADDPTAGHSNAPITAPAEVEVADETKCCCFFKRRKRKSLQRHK

The term inhibition denotes the drop in the measured response relative to a control, in per cent. `CCn1c(-c2nonc2N)nc2c(C#CC(C)(C)O)ncc(OCC3CCNCC3)c21`: the inhibition in assay [1] is 44.7%; in assay [2], 24.4%; in assay [3] it was 73%; in assay [4] it was 2.77%; in assay [5] it was 5.17%; in assay [6] it was 4.15%. Further, the inhibition is 4.34% in assay [7], -0.98% in assay [8], 0.65% in assay [9] and -1.19% in assay [10].
With `Nc1nonc1-c1nc2cnccc2n1C1CCCCC1`, the inhibition was 24.8% in assay [1]; 0.17% in assay [2]; 6.12% in assay [3]; -1.12% in [4]; -2.07% in assay [5]; -1.01% in assay [6]. Also, the inhibition in assay [7] was -0.02%; in [8], -2.65%; in assay [9], -0.45%; in assay [10], -2.61%.
Turning to `CCn1c(-c2nonc2N)nc2c(C#CCN)ncc(OCCCN)c21`, the inhibition in assay [1] is 4.32%; in assay [2], -0.75%; in [3], 11.3%; in assay [4] it was -0.97%; in assay [5] it was 4.75%; in [6] it was 1.05%. Also, the inhibition is -3.92% in [7], -2.42% in assay [8], -2.61% in [9] and -0.29% in assay [10].
As for `COc1cccc(-n2ncc3c(N/N=C/c4ccncc4)ncnc32)c1`, the inhibition in assay [1] amounted to 13.1%; in assay [2], 4.13%; in assay [3], 5.05%; in assay [4], 1.6%; in assay [5], 2.48%; in assay [6], 6.11%. The inhibition came to 11.2% in [7], 3.65% in assay [8], 7.48% in assay [9] and 3.26% in [10].
Take `CCn1c(-c2nonc2N)nc2c(C#CC(C)(C)O)nc(O[C@@H](CN)c3ccccc3)cc21`: the inhibition in assay [1] turned out to be 68%; in [2], 85.5%; in [3] it was 95.6%; in assay [4], 1.41%; in assay [5], 14.8%; in [6], 1.59%. Also, the inhibition is 4.15% in [7], -0.58% in assay [8], 7.01% in [9] and -0.78% in assay [10].
Turning to `COc1cccc(COc2cc(-n3cnc4ccccc43)sc2C(N)=O)c1`, the inhibition in assay [1] is 1.53%; in assay [2], -0.31%; in assay [3], -0.86%; in assay [4], 0.72%; in assay [5] it was -0.49%; in assay [6], -2.17%. Also, the inhibition in assay [7] was -2.7%; in assay [8] it was 1.18%; in assay [9], 2.68%; in [10] it was 2.02%.
On to `NC(=O)c1sc(-n2cnc3cc(C(F)(F)F)ccc32)cc1OCc1ccccc1Br`, for which the inhibition in [1] came to 1.3%; in assay [2] it was 2.93%; in assay [3], 3.05%; in assay [4] it was 2.48%; in [5], 1.1%; in [6], 1.1%. For the same compound, the inhibition is -0.24% in assay [7], 1.09% in [8], -0.28% in assay [9] and 0.61% in [10].
`CCn1c(-c2nonc2N)nc2c(C#CC(C)(C)O)ncc(OC[C@@H]3CCCN3)c21`: the inhibition is 41.2% in [1]; 20.6% in assay [2]; 70.4% in assay [3]; 4.9% in assay [4]; 2.67% in assay [5]; -1.71% in [6]. Moreover, the inhibition in assay [7] is -2.58%; in assay [8], 1.04%; in [9], 2.69%; in assay [10], 1.05%.
For `Fc1ccc(-c2ncn(C3CCNCC3)c2-c2ccnc(Oc3ccccc3)n2)cc1`, the inhibition in assay [1] was 2.78%; in assay [2], 2.36%; in assay [3], 1.65%; in assay [4], 0.82%; in assay [5] it was 0.7%; in assay [6], 4.72%. For the same compound, the inhibition in [7] is 30.9%; in assay [8], -1.52%; in [9] it was 4.5%; in assay [10], -1.96%.
For the compound `NS(=O)(=O)c1ccc(N/C=C2\C(=O)Nc3ccc4ncsc4c32)cc1`, the inhibition in [1] was 46.7%; in assay [2], 5.24%; in assay [3], 19.4%; in assay [4], 1.13%; in assay [5], 2.94%; in assay [6], 3.99%. In addition, the inhibition in assay [7] amounted to 14.7%; in assay [8], 4.38%; in assay [9], 9.59%; in assay [10], 2.65%.
In the case of `COc1cc(C=NNc2ncnc3c2cnn3Cc2ccccc2)ccc1O`, the inhibition in [1] was 3.75%; in assay [2] it was -3.19%; in assay [3], -2.62%; in assay [4] it was -2.34%; in [5] it was -2.56%; in assay [6], -0.09%. Besides, the inhibition in [7] was -4.3%; in assay [8], -3.34%; in [9], -3.33%; in [10] it was -2.95%.
As to `COc1cc2c(cc1Nc1nc(Nc3ccsc3C(N)=O)c3cc[nH]c3n1)N(C(=O)CN(C)C)CCC2`, the inhibition in assay [1] is 25%; in assay [2] it was 92.3%; in assay [3], 95.5%; in [4], 59.4%; in assay [5], 91.2%; in assay [6] it was -0.45%. Further, the figures for the inhibition in assay [7], in [8] and in assay [9] were 4.2%, -0.49% and 5.86%, respectively.
`Cc1cc(-c2ccco2)cc(C)c1/C=C/c1cncc(-c2nn[nH]n2)c1`: the inhibition is 2.37% in [1]; 1.7% in [2]; 2.37% in assay [3]; 1.46% in assay [4]; 0.42% in [5]; 1.02% in assay [6]. The inhibition in [7] was -0.59%; in assay [8] it was 1.01%; in assay [9], 1.56%; in assay [10] it was 0.62%.
`NS(=O)(=O)c1ccc(-c2ccc3c(NC(=O)C4CC4)n[nH]c3c2)cc1`: the inhibition in [1] was 3.1%; in assay [2], 0.11%; in assay [3], -0.04%; in assay [4], 1.09%; in assay [5], -2.52%; in [6], 6.65%. In addition, the inhibition in assay [7] amounted to 2.79%; in [8], 1.56%; in assay [9], 2.58%; in assay [10], 1%.
